Screening data (PubChem BioAssay)
The sample as a whole holds a higher share of hits than the screen did.
FBPA Giardia inh: Giardia lamblia aldolase inhibition; A8B2U2; purified Giardia FBPA; Potency, µM (series often up to 59.6 µM), for the others: at the highest dose activity, negative = inhibition, most hits filed as inhibitors; 290,000 tested, 0.71% active; also: potency is read from the fitted curve at half-maximal effect; % is scaled to controls: 0 for no effect and ±100 for the full control effect; nearly all actives have a fitted effect of over 55% in size
Target sequence (A8B2U2 whole entry, looked up): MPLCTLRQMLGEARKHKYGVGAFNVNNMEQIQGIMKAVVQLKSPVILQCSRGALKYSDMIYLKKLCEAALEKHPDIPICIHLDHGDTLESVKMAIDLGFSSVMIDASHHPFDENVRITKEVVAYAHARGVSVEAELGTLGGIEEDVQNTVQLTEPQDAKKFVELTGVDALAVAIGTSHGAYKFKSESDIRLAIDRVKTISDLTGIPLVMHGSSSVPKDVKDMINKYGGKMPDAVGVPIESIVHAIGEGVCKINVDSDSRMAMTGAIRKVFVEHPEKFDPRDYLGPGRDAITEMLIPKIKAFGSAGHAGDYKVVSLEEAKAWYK
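40 nM FBPA preincubated 10 min at RT with compound (up to 57.5 uM final), then substrate plus GAPDH/TPI/NAD/arsenate coupling and diaphorase/resazurin added. Fluorescence read after 20 min at RT, 525/598 nm.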
Sm TGR inh: inhibitors of Schistosoma mansoni thioredoxin glutathione reductase; Q962Y6; purified TGR, DTNB reduction, TNB absorbance 405 nm; Potency, µM (series often up to 114 µM), for the others: at the top dose activity change, negative = inhibition, usual class: inhibitors; 360,000 tested, 3% active; also: potency is read from the fitted curve at half-maximal effect; % is scaled to controls: 0 for no effect and ±100 for the full control effect; nearly all actives have a fitted effect of over 60% in size
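Kinetic colorimetric format: TGR-catalysed, NADPH-driven DTNB reduction monitored via TNB absorbance. Enzyme dispensed at 20 nM; compound exposure 15 min at room temperature before reaction start.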
CHX counter: affects cycloheximide protein synthesis inhibition readout, counter-screen. cell reporter, cycloheximide protein synthesis inhibition counterscreen. max response, %. 300,000 tested, 12% active; in the data active = max response mostly above about 13%, no sharp cut-off; inactive = mostly below about 14%; also: read at 38.3 µM for the half of the compounds with a filed dose; 0% is about no effect
Shiga toxin inh: inhibitors of Shiga toxin in Vero cells; Vero cells, Shiga toxin protein synthesis inhibition reporter; inhibition, % at 38.7 µM; 290,000 tested, 9.2% active; AID 2315; in the data active = inhibition mostly above about 28%, no sharp cut-off; inactive = mostly below about 43%; also: 0% is about no effect
LmPK inh: inhibitors of Leishmania mexicana pyruvate kinase; 290,000 tested, 0.37% active; purified LmPK, Kinase-Glo ATP luminescence, 1 h; Potency, µM (series often up to 57.5 µM), for the others: at the top dose activity change, negative = inhibition, most hits filed as inhibitors; Q27686; also: potency is read from the fitted curve at half-maximal effect; % is scaled to controls: 0 for no effect and ±100 for the full control effect
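Pyruvate kinase activity monitored as ATP production (luciferase luminescence). Conditions: 0.1 nM enzyme, 0.5 mM PEP, 0.1 mM ADP, 1 h, RT; normalized against uninhibited and no-enzyme wells.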
Tb PYK inh: T. brucei pyruvate kinase inhibition | Q57TT1 | TbPYK enzyme, Kinase-Glo Plus ATP luminescence, 45 min | Potency, µM (highest dose often 76.8 µM), without a hit: at the top dose activity, negative = inhibition, hits mostly inhibitors | 410,000 tested, 0.12% active | AID 624173; also: potency is read from the fitted curve at half-maximal effect; % is scaled to controls: 0 for no effect and ±100 for the full control effect; nearly all actives have a fitted effect of over 50% in size
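Luminescent Kinase-Glo Plus end-point after 45 min room-temperature reaction of T. brucei pyruvate kinase started with 130 uM ADP (final). Buffer TEA 50 mM pH 7.2 with KCl, MgCl2, BSA, Tween-20; titration-based qHTS with fitted concentration-effect curves.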
An asterisk follows results filed as active; ? = inconclusive; nt = no result given; [ ] = another dose, or the depositor's remark. Unless noted, calls follow the shape of the dose curve; as a rule, active = well fitted curve in the direction sought with a large enough effect; inconclusive = small, poorly fitted or top-dose-only effect, or another doubt; inactive = no such curve, though single readings can be large; an effect the other way counts as inactive or inconclusive.

SMILES	FBPA Giardia inh	Sm TGR inh	CHX counter	Shiga toxin inh	LmPK inh	Tb PYK inh
CCCCc1nc2c(c3c1C[C@H](C)OC3)CN(C(=O)N[C@H](C(=O)OC)C(C)C)CC2	1.0%[12.9 µM]	nt	nt	nt	-1.0%[11.5 µM]	nt
CCNc1ccc(Br)cc(C(=O)/C=C/c2ccccc2Cl)c1=O	nt	nt	nt	nt	nt	-10.7%
C=CCNC(=S)N1CCC(C(=O)c2ccc(Cl)cc2)CC1	?	28.3%	-1.6	11.1	-2.3%	-10.0%
O=C(Nc1ccccc1)N(C1=NCCC1)c1ccccc1	10.3%	8.7%	-1.4	34.8	-0.9%	0.7%
Cc1ccc(CNC(=O)CCC2CCCN(Cc3c(C)nn(C(C)C)c3C)C2)o1 (configuration not stated)	1.0%	9.7%	9.7	0.9	2.6%	-1.6%
CCCCN(C)S(=O)(=O)c1cc(-c2cc(C)no2)ccc1C	nt	-5.3%	nt	nt	nt	1.2%[15.4 µM]
CC(=O)CSc1nc2ccccc2s1	-1.6%	-2.3%	24.7*	61.4	-5.7%	-0.3%
c1ccc(C(c2ccccc2)N2CCN(Cc3nc(-c4cnccn4)no3)CC2)cc1	4.0%	25.1µM*	6.2	-5.9	6.0%	0.8%
COc1ccc(N2CCN(S(=O)(=O)CCNC(=O)Cc3ccc(Cl)cc3)CC2)cc1	nt	-1.7%	nt	nt	nt	0.6%
Cc1cc(NC(=O)C2CC=CCC2C(=O)O)ccc1NC(=O)c1ccccc1 (configuration not stated)	nt	-34.6%	25.2	24.8*	-6.1%	5.8%
C=CCc1cccc(C=Nc2ccc(Br)cc2)c1O	20.4%	0.0%	31.1	57.7	-3.8%	3.1%
Cc1nn(C)cc1/C=N/NC(=O)c1ccc2c(c1)OCO2	1.4%	0.9%	15.5*	26.2	-12.4%	-8.1%
COc1cc2ccccc2cc1C(=O)N1CCN(c2nc3ccc(F)cc3s2)CC1	nt	6.2%	nt	nt	nt	-11.7%
Cc1cc(N2CCN(C(=O)c3ccco3)CC2)nc(-c2ccccc2)n1	-6.4%	44.7µM*	10.8	-10.5	3.1%	1.3%
O=C(O)c1cccc(NC(=S)NC(=O)c2ccc(-c3ccccc3)cc2)c1	0.1%	nt	46.4*	143.0*	0.4%	5.8%
CCOc1cc(C2CC(=O)Nc3c2c(=O)nc(SCc2cccc(Cl)c2)n3C)ccc1O (configuration not stated)	nt	0.4%	nt	nt	nt	-10.3%
CCN1CCN(C(c2cccc(Cl)c2)c2c(O)cc(C)n(CCOC)c2=O)CC1 (configuration not stated)	nt	5.62µM*	nt	nt	nt	-6.7%
COc1ccc(-c2nc3cnc(OC)nc3n(Cc3cccc(OC)c3)c2=O)cc1	-9.2%	nt	nt	nt	nt	-4.2%
CC(=O)Nc1ccc(-c2csc(Nc3cc(C)ccn3)n2)cc1	-19.6%	-1.3%	48.6*	77.9*	9.4%	0.4%
Cc1oc2c(CN3CCCCC3C)c(O)ccc2c(=O)c1-c1ccc(Br)cc1 (configuration not stated)	2.1%	2.1%	-1.7	13.3	-1.1%	-0.7%
O=C(c1cc(-c2ccc(Br)cc2)on1)N1CCCC1	2.7%	2.6%	33.1*	118.1*	-3.4%	-6.5%
C=C1CC(COc2ccc3c(C)c(Cl)c(=O)oc3c2)(c2ccccc2)OC1=O (configuration not stated)	nt	nt	nt	nt	nt	-1.0%
O=C(COC(=O)C1=COCCO1)Nc1ccccc1OC(F)F	-0.1%	-3.3%	5.3	20.4	-1.5%	1.2%
COc1ccc(C(=O)Nc2nnc(SCC(=O)NCc3ccco3)s2)cc1OC	nt	-2.9%	10.4	11.6	-6.1%	0.5%
C/C(Cn1nnc([N+](=O)[O-])n1)=N\NC(=O)c1ccccc1	?	-16.5%	24.2*	54.1*	1.5%	-12.4%
SMILES	FBPA Giardia inh	Sm TGR inh	CHX counter	Shiga toxin inh	LmPK inh	Tb PYK inh
Cc1cc(C)c(/C=C/c2onc(C)c2S(=O)(=O)N2CCC(C(=O)N(C)Cc3ccccc3)CC2)c(C)c1	nt	1.2%	nt	nt	nt	-3.0%
CCc1cccc(NC(=O)CC2Oc3ccc(C)cc3NC2=O)c1 (configuration not stated)	nt	1.0%	nt	nt	nt	1.8%
COc1cc(CN2CCCC(C(=O)c3ccc4c5c(cccc35)CC4)C2)cc(OC)c1O (configuration not stated)	7.92µM*	14.1µM*	-2.4	1.5	0.3%	-17.6%
O=C(COC(=O)c1n[nH]c2ccccc12)c1cccc(Br)c1	nt	5.9%	18.4*	31.3	-4.3%	-7.3%
Cc1cccc(NCc2ccc(Br)cc2)n1	0.4%	0.0%	35.3*	109.0*	-5.8%	-19.2%
COc1ccc(NC(=S)Nc2cccnc2)c(OC)c1	-6.1%	?	-3.4	-8.6	-0.5%	2.4%
COc1ccc2c(c1OC)C(=O)N(c1ccc(O)cc1)C2=O	2.0%	94.6%	-2.4	4.4	0.3%	4.2%
COc1ccc(CNC(=O)Cn2c(=O)nc(-c3ccccc3F)c3cc(Cl)ccc32)cc1	nt	0.0%	nt	nt	nt	-7.7%
O=C(COc1ccc2ccccc2c1Br)N1CCOCC1	-14.9%	-17.5%	24.7	39.2*	1.4%	-14.8%
CC(=O)OC1CCC23CC1(C)CCC2C(C)(C)CC3OC(C)=O (configuration not stated)	-0.3%	nt	nt	nt	nt	nt
Oc1ccccc1C1CC(c2cccs2)=NC(c2cccc(Br)c2)N1 (configuration not stated)	-12.6%	-28.7%	42.2*	70.5*	-0.5%	-6.6%
CCn1cc(/C=N/NC(=O)c2ccc3c(c2)OCO3)cn1	6.9%	-1.7%	35.2*	23.8	-3.4%	4.9%
COC(=O)CCCC1=CC2=CC(=O)C(C)(OC(=O)c3cccs3)C(=O)C2=CN1Cc1ccco1 (configuration not stated)	?	35.5µM*	-1.2	-4.1	3.5%[11.5 µM]	-4.2%
COC(=O)C(Cc1c[nH]c2ccccc12)NC(=O)c1cccs1 (configuration not stated)	-6.2%	-17.2%	8.5	29.2	-0.3%	-2.0%
COc1ccc(NC2CCCN(C(=O)CCc3ccncc3)C2)cc1OC (configuration not stated)	?	?	45.0*	-11.8	4.8%	39.7%
O=C(NCCCN1CCOCC1)c1cc2ccccc2cc1O	nt	0.4%	nt	nt	nt	3.1%
Cc1[nH]c2ccccc2c1/C=N/Nc1ccccc1[N+](=O)[O-]	-23.6%	13.5%	37.4*	86.2*	?	-11.5%
Cn1cc(Br)c(C(=O)NNC(=O)Nc2ccccc2C(F)(F)F)n1	-5.2%	nt	26.2*	50.7	-0.4%	-2.0%
O=C(COC(=O)c1nc(Cl)ccc1Cl)Nc1cccc(S(=O)(=O)N2CCOCC2)c1	nt	nt	nt	nt	nt	7.8%
COc1ccc(NC(=O)N2CCc3nc(-c4ccccc4)c4c(c3C2)CO[C@@H](C)C4)cc1	4.0%[12.9 µM]	nt	nt	nt	-3.7%[11.5 µM]	nt
Cc1cc(C)cc(NC(=O)Cn2c(C(F)(F)F)nc3ccccc32)c1	nt	8.8%	nt	nt	nt	0.1%
COc1cc(Cl)ccc1OCc1cc(C(=O)N2CCCC(OC)C2)no1 (configuration not stated)	nt	3.5%	53.6*	79.6*	-5.0%	-0.3%
Cc1nc(NC(=O)COC(=O)/C=C/c2ccco2)c(Cl)cc1Cl	nt	8.91µM*	nt	nt	nt	-6.1%
